Where “and” joins values, the source holds several entries; their conditions need not be identical. Identical values can stand only once. Results filed as inconclusive are left out. Calls of active or inactive are those of the source. Calls come from the whole dose curve; as a rule, active = well fitted inhibition curve with a large enough effect in the repeat runs; inconclusive = weak or mixed curves, or effect the other way; inactive = no such curve, though single readings can be large or run the other way.
Assay: qHTS assay to identify small molecule antagonists of the retinoic acid receptor (RAR) signaling pathway (AID 1159552; note: nearly all actives have a fitted effect of over 50% in size)
Details: C3RL4 RARE luciferase reporter, retinol-stimulated, 6 h; series mostly up to 92.4 µM; activity, negative = inhibition: at the top concentration
Source text: National Center for Advancing Translational Sciences [NCATS]
NIH Chemical Genomics Center [NCGC]
U.S. Environmental Protection Agency [EPA]
National Institutes of Environmental Health Sciences [NIEHS]
National Toxicology Program [NTP]
U.S. Food and Drug Administration [FDA]
All-trans Retinoic acid (atRA) is the potent natural metabolite of retinol and plays an important role in normal embryonic development and maintenance of cellular phenotype in adult animals. atRA is the activating ligand for the retinoic acid receptors (RARs) which form heterodimers with retinoid X receptors (RXRs) on the retinoic acid response element (RARE). Through activation of the RAR/RXRs nuclear receptors, atRA regulates the transcription of a large number of protein-coding genes and regulatory RNAs. Intracellular levels of atRA are controlled by the retinol signaling pathway (RSP) that regulates the biosynthesis and catabolism of atRA to maintain physiological levels. Chemicals that interfere with the RSP can cause abnormal intracellular levels of atRA and therefore are potential developmental toxicants. To assess compounds for the potential adverse effect on embryonic development through interfering with retinol signaling, a cell-based RARE luciferase reporter gene assay was used. C3RL4 cell line (OARSA/CFSAN/FDA, Laurel, MD) was used to screen Tox21 10K compound library for identifying inhibitors of the RSP.
Tox21 Assay Protocol Summary:
C3RL4 cells were seeded at 1,000/well in 4 uL of assay medium into white solid 1,536-well tissue culture plates (Greiner Bio-One North America Inc. Monroe, NC) using a Multidrop Combi (Thermo Scientific, Waltham, MA) dispenser. After incubation at 37 C and 5% CO2 for an overnight, 23 nL of compounds dissolved in DMSO, positive control or DMSO only were transferred by a Pintool station (Kalypsys, San Diego, CA). One ul of 1 uM (final concentration) of Retinol was added right after the compound addition by using a Flying Reagent Dispenser (FRD) (Aurora Discovery, San Diego, CA). After 6 hr incubation at 37 C and 5% CO2, 5 uL of Amplite Luciferase reagent (AAT Bioquest Inc. Sunnyvale, CA) was added to each assay plate using an FRD. Luminescence was quantified on a ViewLux plate reader (PerkinElmer, Waltham, MA) after 30 min incubation at room temperature.
% is set by controls: 0 for no effect and ±100 for the full control effect; potency is the fitted concentration of half-maximal effect.

SMILES	activity, negative = inhibition	Potency
ClCc1ccccc1	23.7% (inactive)	
C#CCOC(C(=O)OCCN(C)C)(c1ccccc1)c1ccccc1	-13.7% [at 42.5 µM] (inactive)	
CC(C)N(C(=O)COc1nnc(C(F)(F)F)s1)c1ccc(F)cc1	-5.84% (inactive)	
S=C=NCc1ccccc1	10.3% (inactive)	
CN(N=O)c1ccc([N+](=O)[O-])cc1	-17.4% (inactive)	
[CH3][Sn]([CH3])([Cl])[Cl]		55.4 µM (active) and 48.6 µM (active)
Nc1ccc(N=Nc2ccc(-c3ccc(N=Nc4c(S(=O)(=O)O)cc5cc(S(=O)(=O)O)c(N=Nc6ccccc6)c(O)c5c4N)cc3)cc2)c(N)c1	-15.5% [at 42.5 µM] (inactive)	
OCCCBr	53.1% (inactive)	
O=C(CBr)c1ccccc1	108% (inactive)	
C/C(=C\c1ccccc1)[N+](=O)[O-]		30.6 µM (active)
CC(c1ccc(O)cc1)(c1ccc(O)cc1)c1ccc(O)cc1		61.1 µM (active)
C[C@H]1CNCCc2ccc(Cl)cc21	-10.4% [at 42.5 µM] (inactive)	
C(=NC1CCCCC1)=NC1CCCCC1		inactive
N#Cc1cc(I)c(O)c(I)c1		68.6 µM (active)
O=S1(=O)OC(c2cc(Br)c(O)c(Br)c2)(c2cc(Br)c(O)c(Br)c2)c2ccccc21		25 µM (active)
Clc1cc(Cl)c(Cl)c(Cl)c1	31.8% (inactive)	
O=C=Nc1ccc(Cl)cc1	143% (inactive)	
CCCCc1c(C)nc(NCC)nc1OS(=O)(=O)N(C)C	-22.2% (inactive)	
COc1nn(C(=O)NS(=O)(=O)c2ccccc2OC(F)(F)F)c(=O)n1C	-10.9% (inactive)	
CNP(=O)(OC)Oc1ccc(C(C)(C)C)cc1Cl (stereo not given)	-5.17% (inactive)	

SMILES	activity, negative = inhibition	Potency
C=COC(C)=O	0.289% (inactive)	
O=Cc1ccc(Cl)cc1Cl	2.49% (inactive)	
CCOP(=S)(Oc1ccc([N+](=O)[O-])cc1)c1ccccc1 (stereo not given)	4.68% (inactive)	
CCO[C@H]1O[C@@H]2OC3(C)CC[C@H]4[C@H](C)CC[C@@H]([C@H]1C)[C@@]24OO3	-0.217% [at 42.5 µM] (inactive)	
O=C(O)COc1ccc(Cl)cc1	2.57% (inactive)	
ClCCCCBr	-9.09% (inactive)	
CCC(C)(NC(=O)c1cc(Cl)c(C)c(Cl)c1)C(=O)CCl (stereo not given)		4.89 µM (active)
CC1C(=O)C[C@]2(C(C)C)C[C@H]12 (stereo not given in full)	8.43% (inactive)	
O=C(NCc1cccnc1)Nc1ccc([N+](=O)[O-])cc1	50.3% (inactive)	
Cl/C=C\Cl	-22.3% (inactive)	
CCOC(=O)C(Cl)C(C)=O (stereo not given)	-3.88% (inactive)	
CCOP(=S)(OCC)SCn1nnc2ccccc2c1=O	8.09% (inactive)	
CCOP(=O)(OCC)SCCSCC		inactive
OC(c1ccc(Cl)cc1)(c1ccc(Cl)cc1)c1cccnc1	-3.77% (inactive)	
O=C(Nc1ccccc1)Nc1cnns1	46.1% (inactive)	
NS(=O)(=O)C(F)(F)C(F)(F)C(F)(F)C(F)(F)C(F)(F)C(F)(F)C(F)(F)C(F)(F)F	16.1% (inactive)	
CC1Sc2c(C(=O)O)c(=O)c3cc(F)c(N4CCNCC4)cc3n21 (stereo not given)	-11.8% [at 42.5 µM] (inactive)	
O=C(O)CC(Cl)C(=O)O (stereo not given)	-3.72% (inactive)	
CCOC(=O)COc1cc(-c2nn(C)c(OC(F)F)c2Cl)c(F)cc1Cl	0.145% (inactive)	
NC(=O)C(Cl)(Cl)Cl	8.77% (inactive)	
